# Assay outcomes deposited in PubChem by National Center for Advancing Translational Sciences (NCATS).
# Shown are actives, neighbours in structure and some others; about 19% of the full set was active somewhere.
# MCF10A rerep: A quantitative high throughput screen for small molecules that induce DNA re-replication in MCF 10a normal breast cells; Potency, µM (series often up to 46.1 µM), actives largely listed as activators; MCF 10A DNA re-replication, Hoechst nuclear intensity, 48 h; 2.9% of 350,000 active; also: nearly all actives have a fitted effect of over 50% in size
# TDP1 cell CPT: qHTS for Inhibitors of human tyrosyl-DNA phosphodiesterase 1 (TDP1): qHTS in cells in presence of CPT | chicken DT40 Tdp1-/-;hTDP1 cells + 20 nM CPT, ATP luminescence, 48 h | Potency, µM (doses to about 46.2 µM), hits mostly inhibitors | 12% of 420,000 active; also: nearly all actives have a fitted effect of over 55% in size
#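 Cell growth measured by CellTiter-Glo luminescence after a minimum 48 h, 37 C compound exposure with 20 nM CPT in Tdp1-knockout DT40 cells stably expressing hTDP1, seeded 400/well; qHTS titration format.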
# SW480 rereplic: A quantitative high throughput screen for small molecules that induce DNA re-replication in SW480 colon adenocarcinoma cells; SW480 DNA re-replication, Hoechst DNA content imaging, 48 h; Potency, µM (series often up to 46.1 µM), usual class: activators; 1.8% of 340,000 active; AID 624297, 2012; also: nearly all actives have a fitted effect of over 55% in size
#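 250 cells/well; 23 nL cpd via pin tool; 48 hr, 37 C, 5% CO2; Hoechst 40 min; imager read of total nuclear intensity, ex 405/em 500-530 nm.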
# TDP1 cell noCPT: qHTS for Inhibitors of human tyrosyl-DNA phosphodiesterase 1 (TDP1): qHTS in cells in absence of CPT; Potency, µM (series often up to 46.2 µM), actives largely listed as inhibitors; AID 686978, 2013; 15% of 420,000 active; DT40 Tdp1-/- hTDP1 cells, no CPT, ATP luminescence, 48 h; also: nearly all actives have a fitted effect of over 55% in size
#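 Readout: luminescence from CellTiter-Glo after 30 min in the dark at RT. Cells: DT40 Tdp1-/- with stable hTDP1, 400/well. Exposure: compounds alone, ≥48 hr, 37 °C.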
# IL1B secr inh: qHTS for Inhibitors of Inflammasome Signaling: IL-1-beta AlphaLISA Primary Screen. 4.7% of 360,000 active. activity change, % at 57.5 µM. AID 743279, 2014. THP-1 LPS/ATP IL-1B secretion, AlphaLISA, 16 h; stronger effect = lower value; in the data active = activity change below about -50%; inconclusive = mostly about -30% to -49%
#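 THP-1 cells pretreated 1 hr with compounds (up to 57.5 uM final), then stimulated with LPS (250 ng/mL final) plus ATP (1.25 mM final); secreted IL-1B measured by AlphaLISA after 16 hr, decreased signal indicating inhibition.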
# Chronic BCR inh: qHTS Assay to Find Inhibitors of Chronic Active B-Cell Receptor Signaling | ABC-DLBCL IkBa-CBG/CBR reporter, luminescence ratio, 4 h | Potency, µM (top dose mostly 46.1 µM), hits mostly inhibitors | 0.05% of 340,000 active | AID 493014, 2011; active = well fitted inhibition curve with a large enough effect in the signal ratio, with a control signal flat, not every such curve was filed as active; inconclusive = small, poorly fitted or top-dose-only effect, or effect the other way, or a change in a side signal; the % refers to the signal ratio
#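 Doxycycline induced both beetle luciferases in TMD8 lymphoma cells; IKK-driven degradation limits the IkappaBalpha-fused green signal, while red luminescence normalises for cell number and nonspecific effects. Compounds tested up to 46 uM, 4 hrs.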
# Numbers stand for hits; i = inactive; ? = inconclusive; nt = not tested or not shown; [ ] = another dose, or the depositor's remark. Unless noted, calls follow the shape of the dose curve; as a rule, active = well fitted curve in the direction sought with a large enough effect; inconclusive = small, poorly fitted or top-dose-only effect, or another doubt; inactive = no such curve, though single readings can be large; an effect the other way counts as inactive or inconclusive.
SMILES,MCF10A rerep,TDP1 cell CPT,SW480 rereplic,TDP1 cell noCPT,IL1B secr inh,Chronic BCR inh
COc1cc(Cn2c3ccc(NC(=O)NCc4ccc(F)cc4)cc3c(=O)n2C)ccc1F,nt,5.8µM,nt,5.2µM,i,nt
O=C(N/N=C/c1ccc(Cl)c([N+](=O)[O-])c1)C1CC1,i,i,i,i,-50,i
S=C(NCc1ccccc1)N1CCN(C(=S)NCc2ccccc2)CC1,i,i,i,i,i,i
O=C(CCS(=O)(=O)c1ccccc1)Nc1ccc(-c2nc3ccccc3s2)c(O)c1,i,i,nt,i,i,?
CN(Cc1c(F)cccc1Cl)C(=O)c1cccc(S(=O)(=O)N2CCN(Cc3ccccc3)CC2)c1,i,20.6µM,i,?,i,nt
CC(CC(c1ccccc1)N1CCc2ccccc2C1)=NO (configuration not stated),nt,?,nt,18µM,i,nt
CCCCCCCCCCCCCCCCCCNc1ccn(C2OC(COP(=O)(O)OCC3OC(n4cc(F)c(=O)[nH]c4=O)CC3O)C(O)C2O)c(=O)n1 (configuration not stated),10µM,0.13µM,21µM,0.041µM,-68,nt
CCN1C(=O)C(CC(=O)Nc2ccc(F)cc2)N(Cc2ccc3c(c2)OCO3)C1=S (configuration not stated),i,?,i,?,-59.7,?
COc1ccccc1/C=C/C=N/NC(=O)CCn1cnc2ccccc21,?,16.4µM,20.6µM,10.3µM,i,?
OCCOCCNc1ncnc2nc[nH]c12,i,i,i,i,i,i
COc1ccc(NC(=O)NC2COc3ccccc3C2)cc1Cl (configuration not stated),nt,i,nt,i,nt,nt
O=C(N/N=C/c1ccc([N+](=O)[O-])o1)c1ccc2c(c1)OCO2,i,2.31µM,?,5.8µM,i,?
COc1ccc2[nH]cc(CCNC(=O)c3cnn(-c4ccccc4Cl)c3C3CCN(C(=O)OC(C)(C)C)CC3)c2c1,nt,13µM,nt,10µM,nt,nt
N#Cc1ccccc1S(=O)(=O)N1CCN(C(=O)[C@@H]2CCCN2C(=O)c2cccs2)CC1,i,i,i,i,i,i
O=C(Nc1cc(C(F)(F)F)ccc1N1CCCC1)C1CC(=O)N(Cc2ccccc2)C1 (configuration not stated),nt,i,nt,i,i,nt
Cc1nn(-c2ccccc2)c(C)c1/C=N/Nc1nc2ccccc2[nH]1,?,18µM,?,23µM,-88,i
Nc1cc(=O)[nH]c(SCC(=O)Nc2cccc(S(=O)(=O)N3CCCCC3)c2)n1,i,i,i,i,i,i
O=C(NCc1ccccc1)c1nc(S(=O)(=O)Cc2ccc(F)cc2)ncc1Cl,nt,1.3µM,nt,1.5µM,nt,nt
Cc1ccc(NS(=O)(=O)c2c(C)nc3sccn3c2=O)cc1C,i,?,i,?,i,i
COc1ccc(NC(=O)CCn2c(=S)[nH]c3ccccc3c2=O)cc1Cl,nt,i,nt,i,i,nt
COc1ccc(C)cc1NC(=O)C1CCN(S(=O)(=O)c2ccc3c(c2)C(C)(C)C(=O)N3C)CC1,i,?,i,?,i,i
CN1CCN(c2ccccc2NC(=O)c2ccc(-c3ccc(Cl)cc3Cl)o2)CC1,?,21µM,?,23µM,i,i
CCOc1ccccc1CNC(=O)C1CCN(C(=O)N2CC(C)Oc3ccc(C)cc32)CC1 (configuration not stated),i,21µM,i,?,i,i
COCCCNc1ncnc2c1nnn2C,nt,?,nt,i,nt,i
CCN(CC)S(=O)(=O)c1cc(NC(=O)c2ccc(-n3cncn3)c([N+](=O)[O-])c2)ccc1C,i,?,i,23µM,i,i
SMILES,MCF10A rerep,TDP1 cell CPT,SW480 rereplic,TDP1 cell noCPT,IL1B secr inh,Chronic BCR inh
COc1ccc(CNC(=O)CS(=O)(=O)Cc2nc(-c3cccc(OC)c3)oc2C)cc1,i,?,i,?,i,i
CCOc1ccc(CCNC(=O)CCn2c(=O)c3cccn3c3ccc(F)cc32)cc1OCC,nt,?,nt,13µM,nt,nt
COc1ccc(N2CCN(C(CNC(=O)c3ccc4c(c3)OCO4)c3cccnc3)CC2)cc1 (configuration not stated),i,i,i,?,i,i
CCOC(=O)c1cnc2c(ccc3ccccc32)c1Nc1cccc(C(F)(F)F)c1,nt,i,nt,i,nt,nt
COc1ccc(OC)c(S(=O)(=O)NCc2ccc(N3CCN(C)CC3)cc2)c1,i,i,i,i,i,i
c1ccc(C[n+]2csc3ccccc32)cc1,23µM,1µM,?,1µM,-53,i
Cc1cc(C)nc(N/N=C/C2=C(N3CCOCC3)C(=C\c3ccc(Cl)cc3)/CC2)n1,?,23µM,?,16µM,i,i
CCOc1cc(OCC)cc(C(=O)NCc2ccco2)c1,i,i,i,i,i,i
COC(=O)c1ccc2c(=O)n(CCCCCC(=O)NCc3ccc(Cl)cc3)c(=O)[nH]c2c1,nt,?,nt,?,nt,i
CCOc1ccc(N(CC)S(=O)(=O)N2CCCC(C(=O)NCCc3ccccc3OC)C2)cc1 (configuration not stated),nt,21µM,nt,?,nt,nt
COc1ccc(CCC(=O)Nc2ccc(S(=O)(=O)N3CCCC3)cc2)cc1OC,i,i,i,i,i,i
Cc1ccc(NC(=O)CSc2nc3c([nH]c4ccccc43)c(=O)n2C)cc1,?,13µM,i,8.2µM,i,i
CC1(C)CC2(CC(c3ccccc3)c3ccc(O)cc3O2)NC(=S)N1 (configuration not stated),i,?,i,9.2µM,i,?
COc1cc(/C=N/Nc2ncc(C(F)(F)F)cc2Cl)cc(OC)c1OC,?,?,7.31µM,?,i,i
COC(=O)[C@H]1[C@H]2C[C@@H]3c4[nH]c5ccccc5c4CCN3C[C@H]2C[C@@H](OC(=O)c2cc(OC)c(OC)c(OC)c2)[C@@H]1OC,i,1.1µM,?,15µM,nt,nt
Cc1cccc(CSc2ncc(Cl)c(C(=O)Nc3sc4c(c3C#N)CCCC4)n2)c1,nt,23µM,nt,5.8µM,nt,nt
CCC(=O)N1CCc2cc(Br)cc(S(=O)(=O)N3CCN(c4cccc(Cl)c4)CC3)c21,nt,i,nt,i,nt,nt
Brc1ccccc1/C=N/Nc1ccccn1,i,?,i,?,i,i
Cc1ccccc1Cn1c(CN2CCC(C(=O)NCc3ccc(Cl)cc3)CC2)cc2ccccc21,nt,?,nt,?,nt,i
Cc1cc(C)c2c(-n3cccc3)c(C(=O)NCc3cccc(F)c3)sc2n1,nt,i,nt,i,nt,nt
CC1CCN(S(=O)(=O)c2ccc3c(c2)NC(=O)CS3)CC1,i,i,i,i,i,i
CNS(=O)(=O)c1cc(-c2nnc(Nc3cc(C)ccc3C)c3ccccc23)ccc1C,nt,21µM,nt,21µM,nt,nt
COc1ccc(OC)c(S(=O)(=O)N2C(C)CCCC2C)c1 (configuration not stated),i,?,i[9.22 µM],?,i,i
COc1ccc(CCN(Cc2cc3cc(C)cc(C)c3nc2Cl)C(=O)C2CC2)cc1,i,?,?,16.4µM,-69.2,i
O=C(c1cc(Cl)cc(Cl)c1)N1CCC2CC1c1cc(N3CCCCC3)ccc12 (configuration not stated),nt,?,nt,20.6µM,i,nt
